From PubChem BioAssay (NCI)
Values joined by “and” are separate entries in the source; they are usually repeats but may differ in a detail not shown here. Identical values can stand only once. This is part of a sample that, as a whole, favours compounds with a hit. Of some 79,000 tested, about 15% had one in any assay. Active and inactive are the calls of the source. Cut-off read from the data, not from the text of the source: active = growth inhibition above about 70%; inactive = the rest.

Key:
[1] = NCI Yeast Anticancer Drug Screen. Data for the rad50 strain (AID 155);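 note: 0% = growth of vehicle-only cultures of the same strain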; details: S. cerevisiae rad50 strain growth inhibition, active compounds read high; at 50.0 µM unless noted
Outline: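 Cells are treated with compound, grown, and their growth is then scored against vehicle-only cultures of the same repair-deficient yeast strain.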

[2] = NCI Yeast Anticancer Drug Screen. Data for the mec2-1 strain (AID 157); details: S. cerevisiae mec2-1 strain, active compounds read high; at 50.0 µM unless noted
Outline: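 Mutant yeast (mec2-1) grown with compound; growth inhibition relative to vehicle control reported.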

[3] = NCI Yeast Anticancer Drug Screen. Data for the sgs1 mgt1 strain (AID 161);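 note: 0% = growth of cultures given vehicle only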; details: S. cerevisiae sgs1 mgt1 strain, active compounds read high; at 50.0 µM unless noted
Outline: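 Percent growth inhibition was derived by comparing compound-exposed mutant yeast with vehicle-exposed cultures. The strain carries alterations in DNA damage repair.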

[4] = NCI Yeast Anticancer Drug Screen. Data for the cln2 rad14 strain (AID 165);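 note: 0% = growth equal to vehicle treated cultures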; details: S. cerevisiae cln2 rad14 strain, active compounds read high; at 50.0 µM unless noted
Outline: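 Readout is yeast growth inhibition versus vehicle-treated controls, using a strain with cln2 and rad14 alterations exposed to compound.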

[5] = NCI Yeast Anticancer Drug Screen. Data for the bub3 strain (AID 167); details: S. cerevisiae bub3 mutant strain, active compounds read high; at 50.0 µM unless noted
Outline: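 Part of a panel of yeast mutants defective in DNA damage repair or cell cycle regulation. Each strain is grown with compound, and inhibition is calculated relative to solvent-treated cultures.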

[6] = NCI Yeast Anticancer Drug Screen. Data for the mlh1 rad18 strain (AID 175); details: S. cerevisiae mlh1 rad18 strain growth inhibition, active compounds read high; at 50.0 µM unless noted
Outline: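 Genetically defined yeast (DNA repair-deficient) exposed to compounds; growth inhibition determined relative to vehicle.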

Measured: growth inhibition

N.N.N.N.O=C(O)C1OCCOCCOC(C(=O)O)C(C(=O)O)OCCOCCOC1C(=O)O.[Pt+2].[Pt+2] (stereo not given)
inactive: [1] -33.2% | [2] -14% | [3] -12.5% | [4] -26.1% | [5] -13.5% | [6] -9.2%

Cc1ccccc1C=NC12CC3CC(CC(C3)C1)C2
inactive: [1] -24.8% | [2] -18.1% | [3] -22.2% | [4] 7.2% | [5] -8.4% | [6] -25.1%

C1C2OC2CC2OC12 (stereo not given)
inactive: [1] -13.4% | [2] -9.35% | [3] -1.2% | [4] 55.8% | [5] -1.05% | [6] -4.25%

CN1C(=O)C/C(=C/[N+](=O)[O-])c2ccccc21
inactive: [1] 3.5% | [2] -1.05% | [3] 4.2% | [4] 8.05% | [5] 3.3% | [6] -18.9%

CCCCC(Sc1nn(C2OC(COC(=O)c3ccccc3)C(OC(=O)c3ccccc3)C2OC(=O)c2ccccc2)c(=O)[nH]c1=O)C(=O)OCC (stereo not given)
inactive: [1] -1.45% | [2] -10.6% | [3] -21.4% | [4] -33.4% | [5] -4.7% | [6] 7.45%

CC1=C(CCC(=O)O)C(=O)C(CCC(=O)O)C(C)(C)C1 (stereo not given)
inactive: [1] 19.4% | [2] 7.45% | [3] 13.2% | [4] 56.6% | [5] 4.6% | [6] 8.15%

FC1=C(F)C2(F)C3CCC(O3)C2(F)C(Br)=C1F (stereo not given)
inactive: [1] -9.6% | [2] -3.3% | [3] 3.2% | [4] -1.35% | [5] -6.15% | [6] 4.5%

CN(C)CC[N+]1=Nc2cccc3cccc(c23)N1
inactive: [1] -6.85% | [2] -8.6% | [3] -2.4% | [4] 1.55% | [5] -6.2% | [6] 3.9%

O=C(CC(=O)c1ccc(OC(=O)c2ccccc2)cc1O)c1ccccc1
inactive: [1] -12.7% | [2] -4.95% | [3] -2.8% | [4] -16.1% | [5] 8% | [6] -27.6%

O=C(O)Cn1c(=O)[nH]c(=O)c2[nH]cnc21
inactive: [1] 4.6% | [2] -26.4% | [3] -0.3% | [4] 13.8% | [5] -9.2% | [6] -12%

O=C(Oc1ccc(Cl)cc1)c1ccc([N+](=O)[O-])cc1
inactive: [1] 12.2% | [2] 26.1% | [3] 9.9% | [4] 2.7% | [5] 8.65% | [6] 0.2%

O=C(CCC(=O)Nc1ccc(Cl)c(Cl)c1)Cc1nc2ccccc2o1
inactive: [1] -8.25% | [2] -24.4% | [3] -11.2% | [4] 18.6% | [5] -13.7% | [6] 1.1%

C=CCCCC12CCCc3cccc(c31)NC2=O (stereo not given)
inactive: [1] 48.7% | [2] 17.4% | [3] 24.8% | [4] 48% | [5] 46.5% | [6] 34.6%

C=CCC(C)(O)CCC(C)(O)CC=C (stereo not given)
inactive: [1] -1.95% | [2] -14.6% | [3] -8.3% | [4] 1.2% | [5] 0.95% | [6] 8.2%

COc1ccccc1NC(=O)C1=C(C)NC(C)=C(C(=O)Nc2ccccc2OC)C1c1ccccc1F
inactive: [1] 32% | [2] 5.35% | [3] 17.1% | [4] 16% | [5] -1.05% | [6] 15.7%

Cc1cc(-c2ccc(N=Nc3ccc4c(S(=O)(=O)O)cc(S(=O)(=O)O)c(N)c4c3O)c(C)c2)ccc1N=Nc1ccc2c(S(=O)(=O)O)cc(S(=O)(=O)O)c(N)c2c1O
inactive: [1] -137% and -0.25% | [2] -40.7% and -71.1% | [3] -56.4% and -33.9% | [4] -147% and -4.9% | [5] -118% and -26.3% | [6] -49.2% and -11.2%

O=C(O)C(=O)Nc1ccccc1
inactive: [1] -4.45% | [2] -15.5% | [3] -5.5% | [4] -34.8% | [5] 1.65% | [6] -5.8%

Nc1ccccc1SC1CC(=O)N(c2ccc3c(c2)OCO3)C1=O (stereo not given)
inactive: [1] 6.55% | [2] 8.85% | [3] 20.4% | [4] 16.4% | [5] 8.35% | [6] 16.3%

Cc1cc(O)c(C)c(C)c1O
inactive: [1] -4.1% | [2] -12.6% | [3] -6.95% | [4] -12.4% | [5] 4% | [6] 8.85%

C(=N\N1CN(/N=C/c2ccccc2)C(c2ccccc2)C1c1ccccc1)/c1ccccc1 (stereo not given)
inactive: [1] -6.2% | [2] -3.15% | [3] 4.5% | [4] 7.35% | [5] -1.65% | [6] 7.05%

CC(C)(C)NSc1nc2ccccc2s1
inactive: [1] -21.8% | [2] 2.45% | [3] -12.7% | [4] 4.2% | [5] -2.5% | [6] -8.5%

COc1ccc(NC(=O)c2ccc(OC)cc2)cc1
inactive: [1] 0.7% | [2] -8.9% | [3] 5.2% | [4] 1.95% | [5] 7.85% | [6] -3.7%

Nc1cncnc1N
inactive: [1] 35.7% | [2] 7.25% | [3] 31.9% | [4] 16.2% | [5] -18.6% | [6] 26.5%

CCCC(c1ccc(N(C)C)cc1)c1ccc(N(C)C)cc1
inactive: [1] -5% | [2] -22% | [3] -2.75% | [4] 16.6% | [5] 29.3% | [6] -30%

C/C(CC1=CCCCC1)=N\NC(N)=O
inactive: [1] -18.4% | [2] -17.9% | [3] -20.9% | [4] -27.9% | [5] -4.65% | [6] -12.7%

O=C(C[n+]1csc2ccccc21)c1ccccc1
inactive: [1] 9% | [2] 15.3% | [3] 17.1% | [4] 20.4% | [5] 30.4% | [6] 3.8%

C=CCCCC1CCCNC1=S (stereo not given)
inactive: [1] 8.3% | [2] 6.1% | [3] 20.4% | [4] 12.6% | [5] 28.9% | [6] 20.9%

CSC(=Nc1ccccc1Cl)NC(=O)c1ccc(Br)cc1
inactive: [1] -9.65% | [2] 20.7% | [3] 5.7% | [4] 19.3% | [5] 7.8% | [6] -8.4%

COc1cc(NC(C)=O)c2c(c1)SCC(=O)N2
inactive: [1] 3.2% | [2] -34.5% | [3] -3.7% | [4] 5.2% | [5] 24% | [6] 1.4%

COc1ccc2c(c1[N+](=O)[O-])CC[C@@H]1[C@@H]2CC[C@]2(C)C(=O)CC[C@@H]12
inactive: [1] 20.9% | [2] 21.1% | [3] 0% | [4] 37% | [5] 12.1% | [6] -30.9%

Cc1nnc(N/N=C(/C(=O)C(C#N)c2ccc(Cl)cc2)C(C#N)c2ccc(Cl)cc2)n1N (stereo not given)
inactive: [1] -9.3% | [2] 19.6% | [3] 3.85% | [4] 16.6% | [5] 12% | [6] 7.4%

CCCCN1CCC(N)=NC1=O
inactive: [1] 10.1% | [2] -24.9% | [3] -9.1% | [4] 9.2% | [5] -5.6% | [6] -4.15%

O=C1CSC(c2ccc(F)cc2F)N1c1nncs1 (stereo not given)
inactive: [1] 13.4% | [2] -3.7% | [3] 22.8% | [4] -35.2% | [5] -23.8% | [6] 24.2%

CCN(CC)CCCCCCNc1cc(O)cc2cccnc12
inactive: [1] 18.5% | [2] 30.8% | [3] 44% | [4] 8.45% | [5] 11.4% | [6] 14.4%

CCOC(=O)c1sc(N)nc1N1CCCC1
inactive: [1] 1.65% | [2] -23.9% | [3] -9.65% | [4] 10.1% | [5] 7% | [6] -2.25%

CC(=O)c1cccc(NC(=O)Oc2ccc(-c3ccccc3)cc2Cl)c1
active: [1] 99.2% | [2] 99.6% | [3] 99.5% | [4] 98.8% | [5] 99.5% | [6] 99.3%

OCCN/N=C/c1ccncc1
inactive: [1] -4.35% | [2] -52.2% | [3] -20.2% | [4] 15.2% | [5] -14.3% | [6] 23.8%

c1ccc(Nc2ccccc2)cc1 (tested in a mixture with another compound)
inactive: [1] 3.1% | [2] 20.2% | [3] 1.95% | [4] 1.6% | [5] 38.7% | [6] 9.8%

Cc1nc(Nc2cccc(Cl)c2)c2cnn(-c3ccc(Cl)cc3)c2n1
inactive: [1] -2.5% | [2] -0.25% | [3] 1.1% | [4] -41.4% | [5] -0.45% | [6] -4.35%

CC(=O)[CH-]C(=O)c1ccccc1.CC(=O)[CH-]C(=O)c1ccccc1.CC[C@H](/C=C/C(C)[C@H]1CCC2[C@@H]3CC=C4C[C@@H]([O-])CC[C@]4(C)C3CC[C@@]21C)C(C)C.CC[C@H](/C=C/C(C)[C@H]1CCC2[C@@H]3CC=C4C[C@@H]([O-])CC[C@]4(C)C3CC[C@@]21C)C(C)C.Cl.[Ti+4] (stereo not given in full)
inactive: [1] 8% | [2] 2.65% | [3] 19.3% | [4] -12.1% | [5] 24.6% | [6] 9.55%
